TEAD-YAP block: TEAD-YAP interaction inhibition; HEK-TIYL cells, TEAD-Gal4/YAP UAS-luciferase luminescence; inhibition, % at 9.12 µM; 640,000 tested, 1.4% active; AID 1259422; in the data active = inhibition above about 32%
GPR151 ag: human GPR151 activation; Q8TDV0; PathHunter beta-arrestin GPR151 cells, luminescence; activation, % at 11.2 µM; 650,000 tested, 1% active; AID 1508602; in the data active = activation above about 4.9%
FBW7 activator: human FBW7 E3 ligase activation, primary screen | Q969H0 | AlphaScreen FBW7–phospho-cyclin E peptide binding, activator screen | normalized activity (activation), % at 26.1 µM | 650,000 tested, 0.13% active | AID 1259310; in the data active = normalized activity above about 1.9%;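 note: purified mutant Fbw7 with reduced substrate affinity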
Target sequence (Q969H0 whole entry, looked up): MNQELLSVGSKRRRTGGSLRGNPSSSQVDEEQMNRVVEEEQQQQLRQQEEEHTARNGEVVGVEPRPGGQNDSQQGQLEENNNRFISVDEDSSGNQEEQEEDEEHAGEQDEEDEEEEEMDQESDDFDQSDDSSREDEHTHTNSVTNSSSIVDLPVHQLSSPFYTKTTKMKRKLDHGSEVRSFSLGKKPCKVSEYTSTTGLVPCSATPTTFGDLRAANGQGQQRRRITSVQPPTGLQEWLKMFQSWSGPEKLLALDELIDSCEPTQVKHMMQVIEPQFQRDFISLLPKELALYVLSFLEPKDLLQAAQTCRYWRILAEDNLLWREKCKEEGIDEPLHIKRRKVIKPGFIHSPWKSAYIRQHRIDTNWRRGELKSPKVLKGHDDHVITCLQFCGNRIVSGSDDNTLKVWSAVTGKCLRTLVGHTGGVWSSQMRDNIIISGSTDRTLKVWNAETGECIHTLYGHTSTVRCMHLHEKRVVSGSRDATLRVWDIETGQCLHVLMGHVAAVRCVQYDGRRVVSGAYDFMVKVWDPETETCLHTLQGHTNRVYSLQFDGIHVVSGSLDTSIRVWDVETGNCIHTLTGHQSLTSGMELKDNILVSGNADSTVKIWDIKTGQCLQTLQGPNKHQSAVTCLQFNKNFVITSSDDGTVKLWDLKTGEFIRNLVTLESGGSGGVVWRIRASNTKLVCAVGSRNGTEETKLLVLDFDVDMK
MITF inh: inhibitors of human MITF | O75030 | inhibition, % at 2.6 µM | AlphaScreen MITF homodimerization, bead proximity signal | 650,000 tested, 0.91% active | AID 1259374; in the data active = inhibition above about 50%
Of the large screens only hits and unclear results are named; the others gave an inactive call. The list is not random: actives were taken first. Their share in the collection is about 3.5%.

CC1(C)CC(=O)C2=C(C1)Nc1cc(C(=O)c3ccccc3)ccc1NC2c1cccc(Cl)c1 (stereo unspecified)	none
OCCCNc1ccc2ncc(-c3ccc(Oc4ccccc4)cc3)n2n1	TEAD-YAP block 50
Cc1cc(C)c([C@@H]2C[C@H]3CN(Cc4ccc(C)o4)C(=O)[C@]34CCCN24)c(-n2cccn2)c1	none
Cn1c(SCc2ccccc2C#N)nnc1-c1ccccc1	none
CC1CCN(Cc2cc(COC(C)C)c3cccnc3c2O)CC1	MITF inh 85
Cc1nc2c(C)cccn2c1C(=O)NC(C)c1ccc(F)cc1 (stereo unspecified)	none
CCCc1ccc(Oc2c(C(F)(F)F)oc3cc(O)ccc3c2=O)cc1	TEAD-YAP block 65
CCN(C1CCCCC1)S(=O)(=O)c1ccc(C(=O)Nc2ccc(F)cc2)cc1	TEAD-YAP block 33
COc1ccc(C(=O)Nc2cccc(OC(=O)c3cc(S(=O)(=O)N4CCOCC4)ccc3Cl)c2)cc1	TEAD-YAP block 55
CN(C)c1ccc(-c2nc3ccc(N)cc3[nH]2)cc1	TEAD-YAP block 78
O=S(=O)(c1ccc(Oc2ccc(S(=O)(=O)N3CCCCCC3)cc2)cc1)N1CCCCCC1	none
O=C(NCc1cccs1)c1cc(-c2ccc(F)cc2)c[nH]1	none
CCN(CC)c1cc(-c2ccccc2F)nc(-c2ccccn2)n1	TEAD-YAP block 50
Cc1nc2ccc3nc(NC(=O)c4ccco4)sc3c2s1	FBW7 activator 26
Cc1ccc(NC(=O)CN(c2cccc(C)c2C)S(=O)(=O)c2ccccc2)cc1Cl	none
Cc1ccc(NC(=O)Nc2ccccc2C#N)cc1NC(=O)Nc1ccccc1C#N	none
Cc1ccc(/C=C2/SC(=S)N(CCS(=O)(=O)O)C2=O)o1	MITF inh 56
NN1C(=O)/C(=C/c2ccc(O)c(Br)c2)SC1=S	TEAD-YAP block 32.7
CCOC(=O)c1ccc(NC(=S)N2CCC3(CC2)OCCO3)cc1	none
Cc1c(NC(=O)Cc2ccc(Cl)cc2)c(=O)n(-c2ccccc2)n1C	none
O=C(COc1cccc2ccccc12)Nc1ccc(S(=O)(=O)N2CCCC2)cc1	none
CCNC(=O)COC(=O)c1cc(-c2ccco2)nc2ccccc12	none
CCOc1ccc(-n2c(-c3ccccc3)c[n+]3c2CCCCC3)cc1	TEAD-YAP block 66
O=C(N/C(=C/c1cccc([N+](=O)[O-])c1)C(=O)N1CCCCCC1)c1ccco1	none
COc1cc2c(cc1OC)C(C(=O)N1CCCCC1)C1c3ccccc3CCN1C2=O (stereo unspecified)	FBW7 activator 1.9
Cc1nc2scc(C)n2c1C(=O)NC1CCC1	FBW7 activator 1.9
Oc1ccc(Nc2nc(-c3ccc(O)c(O)c3)cs2)cc1	MITF inh 54
COc1ccc(Br)cc1C(=O)O	none
c1ccc(-c2csc(Nc3nc4cc5c(cc4s3)OCO5)n2)nc1	TEAD-YAP block 90.4, MITF inh 62.2
CN1CCN(c2ccc(-c3cc(C(=O)NCc4nc5ccccc5[nH]4)ccn3)cc2)CC1	TEAD-YAP block 88
COCCNc1cc(C)nc2cc(-c3cccc(OC)c3)nn12	none
COc1ccc(/C=N/NC(=O)c2ccccc2O)cc1Cn1cc([N+](=O)[O-])cn1	none
COc1ccc(NS(=O)(=O)c2cc(C)ccc2OC)cc1OC	none
CCOc1cc([N+](=O)[O-])cc(C=Nc2ccc(N3CCN(CCO)CC3)cc2)c1O	none
CCOC(=O)c1ccc2c(c1)C1C=CCC1C(c1ccc(C(=O)O)cc1)N2 (stereo unspecified)	MITF inh 68
CC(C)Nc1cnn(C23CC4CC(CC(CC(=O)O)(C4)C2)C3)c(=O)c1Cl	none
Cc1ccccc1C1CC(=O)NC2=C1C(=O)CC(c1ccc(F)cc1)C2 (stereo unspecified)	none
O=C(NCc1cccc(Oc2ccc(F)cc2)c1)c1ccccn1	TEAD-YAP block 54
COc1ccc(C(=O)N/N=C/c2cc(Cl)cc(Br)c2O)cc1	TEAD-YAP block 33.4
COc1ccc(-c2cc(NCCCN3CCCC3=O)ncn2)cc1	none
COc1ccc(-c2ccc(/C=C/C(=O)c3ccco3)o2)cc1	MITF inh 63
Cn1cc(S(=O)(=O)N2CCc3ccccc32)cc1C(=O)NC(C)(C)C	TEAD-YAP block 37
CN1CCN(C(=O)c2ccc(-c3nc(C(=O)Nc4ccc(Oc5ccccc5)cc4)cs3)cc2)CC1	TEAD-YAP block 44
Cc1ccc(C)c(/C=N/Nc2nc(C)cc(=O)[nH]2)c1	none
Cc1cc(C(=O)CSc2nc(N)cc(=O)[nH]2)c(C)n1Cc1cccs1	none
Cc1ccc(N)c2c1C(=O)c1ccccc1C2=O	none
O=C(COc1ccccc1)Nc1cccc(-c2ccc3nncn3n2)c1	none
O=C(NC1CC1)c1ccc2cncc(-c3ccsc3)c2n1	TEAD-YAP block 71
CC1CCC(C(=O)NC(Cc2c[nH]c3ccccc23)C(=O)Nc2cccnc2)CC1 (stereo unspecified)	TEAD-YAP block 58
CC(=O)c1cccc(-c2nc(NCCCN3CCCC3=O)c3ncn(-c4ccsc4)c3n2)c1	TEAD-YAP block 58
CCN(CC)c1ccc(C2CC(c3ccc(C)cc3)=NN2C(=O)CCC(=O)O)cc1 (stereo unspecified)	TEAD-YAP block 46.3
Cc1noc(C)c1-c1nc(Nc2ccc(N3CCOCC3)cc2)c2ncn(C3CCCCC3)c2n1	none
O=C(CCc1ccc(S(=O)(=O)N2CCOCC2)cc1)OCc1ccc(Cl)cc1	none
O=C1OCCN1c1ccc(Nc2nccc(-c3cncc(N4CCOCC4)c3)n2)cc1	TEAD-YAP block 39
Cc1cccc(Nc2nc(Cl)nc(Cl)n2)c1	none
O=C(Cn1c(=O)[nH]c2ccccc21)NCc1ccc2c(c1)OCO2	TEAD-YAP block 75
COC(=O)c1ccccc1NC(=O)CN1C(=O)C(C)N(c2ccc(C)cc2)C1=O (stereo unspecified)	TEAD-YAP block 45
Cc1ccc(C2=NN=C(NC(=O)CSc3nnc(C)s3)SC2)cc1	TEAD-YAP block 55
Cc1ccccc1C(=O)Nc1ccc(C(=O)OC(C)C)cc1	none
Cc1cc2c(cc1C)NC(c1cc3c(cc1[N+](=O)[O-])OCO3)C1=C(CC(C)(C)CC1=O)N2 (stereo unspecified)	TEAD-YAP block 72
COCCNCCOCCOc1ccc(C(C)(C)C)cc1C	none
O=C(N/N=C/c1cc([N+](=O)[O-])ccc1O)c1ccccc1O	MITF inh 87
CC[n+]1ccc(/C=C/c2ccc(N(C)C)cc2)cc1	TEAD-YAP block 82
Cc1occc1-c1nnc(SCC(N)=O)n1-c1ccccc1	none
Cc1ccnc(NC(c2ccc(Cl)cc2)c2ccc3cccnc3c2O)c1 (stereo unspecified)	TEAD-YAP block 84
Cc1ccnc(NC(=O)COc2cc(C)ccc2C)c1	none
COc1ccc2cc3c(N)nn(C(=O)c4cccc(F)c4)c3nc2c1	none
CCOc1cccc(/C=N\NC(=O)c2cccnc2)c1O	MITF inh 59

High-throughput results as filed in PubChem BioAssay.
